System: RIVA
Assay: growth inhibition by drug alone (1 - RLU/untreated control) (fraction); higher = stronger inhibition
Conditions: 177Lu-lilotomab satetraxetan 0 ug/ml
Experimental: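 RIVA (RI-1) ABC-DLBCL cells were pretreated or not for 18 h with 0.5 ug/ml 177Lu-lilotomab satetraxetan (600 MBq/mg), washed and seeded (3000 cells/well) on 384-well plates pre-printed with the Selleck Cambridge Cancer Compound library. Viability was read by RealTime-Glo luminescence on days 3-6 after seeding. Effect = 1 - RLU/mean RLU of the 48 untreated no-drug control wells per plate; Bliss score = (M-E)/(1-Fa).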

Row | Compound | growth inhibition by drug alone (10 nM, time (day): 3) | growth inhibition by drug alone (10 nM, time (day): 4) | growth inhibition by drug alone (10 nM, time (day): 5) | growth inhibition by drug alone (10 nM, time (day): 6) | growth inhibition by drug alone (100 nM, time (day): 3) | growth inhibition by drug alone (100 nM, time (day): 4) | growth inhibition by drug alone (100 nM, time (day): 5) | growth inhibition by drug alone (100 nM, time (day): 6)
1 | Cc1[nH]c2ccccc2c1CCNCc1ccc(/C=C/C(=O)NO)cc1 [Panobinostat] | 0.637 | 0.535 | 0.447 | 0.328 | 0.977 | 0.977 | 0.975 | 0.975
2 | CC(C)C[C@H](NC(=O)[C@@H](O)[C@H](N)Cc1ccccc1)C(=O)O [Ubenimex (Bestatin)] | 0.135 | 0.0658 | -0.0244 | -0.181 | 0.0407 | 0.0221 | 0.00426 | -0.114
3 | COc1cc2nc(N3CCCN(C)CC3)nc(NC3CCN(Cc4ccccc4)CC3)c2cc1OC | 0.0768 | 0.122 | 0.055 | -0.0793 | 0.209 | 0.192 | 0.165 | 0.117
4 | COc1ccc(-c2ccc3c(N4CCOC[C@@H]4C)nc(N4CCOC[C@@H]4C)nc3n2)cc1CO | 0.0033 | -0.0925 | -0.125 | -0.292 | 0.617 | 0.609 | 0.575 | 0.472
5 | O=C1c2ccccc2C(=O)c2c(NCCc3ccc(O)cc3)ccc(NCCc3ccc(O)cc3)c21 | -0.237 | -0.358 | -0.539 | -0.808 | -0.77 | -0.807 | -0.893 | -1.08
